Results as given in PubChem BioAssay AID652017 (The Scripps Research Institute Molecular Screening Center, 2013).
Hit rate of the full screen: of about 370,000 compounds, about 3,800 (1%) were called active. No stated cut-off is given here; in the data, active means activation above about 7.8%; inactive means the rest. The sample as a whole holds a higher share of actives than the screen did.

Assay: SMARCA2 (BRM) function activators, primary screen, cell-based, luminescence, high throughput (AID 652017);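 further: 0% = vehicle wells and 100% = reference activator wells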
Conditions: MG213 cells, MMTV-luciferase reporter, dexamethasone, overnight; at 9.1 µM; hits give high values

Structure (SMILES)	activation
Cc1[nH]n(C)c(=O)c1C(=O)c1c(-c2c(Cl)cccc2Cl)noc1C	-2.74% (inactive)
COc1ccc(Cn2c(C)c(C)c(C#N)c2NC(=O)Nc2ccc(F)cc2)cc1	13.3% (active)
Cc1nnc(NC(=O)Cn2c(=O)sc3ccccc32)s1	8.41% (active)
O=C(Nc1cc(=O)[nH]c2ncnn12)c1ccccc1Cl	8.25% (active)
CCS(=O)(=O)c1ccc2oc(SCC(=O)N3c4ccccc4CC3C)nc2c1 (stereo unspecified)	0.08% (inactive)
COC(=O)[C@]12C[C@H](CC(=O)NCc3cccs3)C(=O)N(CCc3ccc(OC)c(OC)c3)C1=C[C@H](C(C)C)O[C@@H]2C1CC1	-3.39% (inactive)
O=C(c1cc(-c2ccc(O)cc2)on1)N1CCOCC1	10.1% (active)
COc1ccc(S(=O)(=O)NC(C)C(=O)NCc2ccncc2)cc1Cl (stereo unspecified)	-1.23% (inactive)
FC(F)(F)c1cccc(-c2nc3ccccc3n2C(c2ccccc2)c2nc3ccccc3[nH]2)c1 (stereo unspecified)	9.93% (active)
CCOC(=O)CNC(=O)N(C)[C@H]1C[C@H]2c3[nH]c4c(-c5ccc6c(c5)OCO6)cccc4c3CCN2C(=O)[C@H]1[C@H](C)O	-1.46% (inactive)
CC1CCCCC1NC(=O)CN1CCC(O)(c2ccc3c(c2)OCO3)CC1 (stereo unspecified)	8.42% (active)
CCCCNC(=O)C[C@H]1C[C@@]2(C(=O)OC)C(=C[C@H](COCc3ccccc3)O[C@@H]2C)N(Cc2ccc(Cl)cc2Cl)C1=O	-3.4% (inactive)
Cc1cc(C(=O)NNC(=S)Nc2ccccc2C)cs1	8.64% (active)
Cc1ccc(N/C=C/C(=O)c2ccccc2)cc1C	14.5% (active)
CC(CCN1CCC(C(O)(c2ccccc2)c2ccccc2)CC1)Oc1ccc([N+](=O)[O-])cc1Cl (stereo unspecified)	5.01% (inactive)
CCCCn1c(N)c(N(CC(C)C)C(=O)c2cccc(S(=O)(=O)N3CC(C)OC(C)C3)c2)c(=O)[nH]c1=O (stereo unspecified)	-0.77% (inactive)
CCCCOc1ccc(Cl)cc1CSc1nncn1N	1.44% (inactive)
CCOC(=O)c1nnn2c1nc(N1CCN(c3ccccc3)CC1)c1ccccc12	-2.86% (inactive)
Cc1ccc(S(=O)(=O)N(CC(=O)Nc2cccc([N+](=O)[O-])c2)Cc2ccc(Cl)cc2)cc1	-2.5% (inactive)
Cc1ccc(C(=O)OC2=CC(=O)CC(C)(C)C2)cc1	2.66% (inactive)
CC(C)(COC(=O)Nc1ccccc1)COC(=O)Nc1ccccc1	-1.85% (inactive)
COc1ccc(C(=O)Nc2ccc(C3(C#N)CCCC3)cc2)cc1OC	1.54% (inactive)
O=S1(=O)c2c(cccc2N2CCCCC2)O[C@H](COCc2ccccc2)CN1C1CC1	-5.02% (inactive)

Structure (SMILES)	activation
Cn1c(=O)c2c(nc(N/N=C/c3cccs3)n2Cc2ccc(Br)cc2)n(C)c1=O	-0.25% (inactive)
Cn1sc(=O)c2cc(S(=O)(=O)NC3CC3)ccc21	8.34% (active)
CC(=O)Nc1nc2ncccn2c1-c1ccc(C(F)(F)F)cc1	-1.69% (inactive)
COCC(=O)N1CCCC(C(=O)c2ccc(C(F)(F)F)cc2)C1 (stereo unspecified)	-2.48% (inactive)
CC(=O)O[C@@]1(C(C)=O)CCC2[C@H]3C=C(C)C4=CC(=O)CC[C@@]4(C)C3CC[C@]21C (stereo partly specified)	-9.82% (inactive)
Cc1cc(OC(=O)c2ccc(OC(C)C)cc2)c([N+](=O)[O-])c(=O)[nH]1	-2.6% (inactive)
Cc1c(C(C)c2ccccc2O)[nH]c2ccccc12 (stereo unspecified)	-2.39% (inactive)
CCC(C)c1ccc(NC(=S)N2CCCC2)cc1 (stereo unspecified)	-0.97% (inactive)
C=CCn1c(SCC(=O)/C(C#N)=C(\C)N)nc2sc(C)c(C)c2c1=O	-1.26% (inactive)
Cc1ccc(NC(=O)CN2CCC3(O)CCCCC3C2c2ccc3c(c2)OCO3)c(C)c1 (stereo unspecified)	0.08% (inactive)
COC(=O)C[C@@H]1CC[C@@H]2[C@H](COc3ccc(NC(=O)c4cccc(F)c4)cc3C(=O)N2C)O1	-3.28% (inactive)
COc1ccc(NC(=O)Cn2ncn3c(cc4ccccc43)c2=O)c(OC)c1OC	1.32% (inactive)
S=C(NCCC1=CCCCC1)Nc1ccccc1	2.03% (inactive)
CCCCSCCCNC(=O)C1CCC(CNS(=O)(=O)c2ccc(NC(C)=O)cc2)CC1 (stereo unspecified)	-2.92% (inactive)
CC1CCCCC1NC(=O)CCS(=O)(=O)c1ccc2c(c1)NC(=O)CO2 (stereo unspecified)	-2.77% (inactive)
COC1=C[C@H](C(=O)NCCNC(C)=O)[C@H](C)[C@@H](c2ccccc2)CC1=O	-1.73% (inactive)
O=[N+]([O-])c1ccc(CN2CC(N3CC=CC3)CS2(=O)=O)cc1 (stereo unspecified)	-2.21% (inactive)
O=C(NCc1cccs1)C1CCN(S(=O)(=O)c2ccccc2[N+](=O)[O-])CC1	-3.33% (inactive)
O=C(NC1CCCC1)C(=O)c1c[nH]c2ccccc12	10.3% (active)
Nn1c(SCC(=O)Nc2cccc3ccccc23)nnc1-c1cc(-c2ccc(F)cc2)n[nH]1	-3.63% (inactive)
CC(=O)Cn1ncc(N2CCOCC2)c(Br)c1=O	-2.3% (inactive)
CN(C(=O)CC1C(=O)NCCN1Cc1ccc2ccccc2c1)C1CCOCC1 (stereo unspecified)	-1.84% (inactive)
Cc1ccnc(Nc2nc3ccccc3s2)n1	10.6% (active)

Structure (SMILES)	activation
CC1CC(C)CN(CCC(=O)Nc2ccc3c(c2)CCC3)C1 (stereo unspecified)	-0.27% (inactive)
O=C(Cn1nc(CNc2ccc(Cl)cc2)[n+]2c1CCCCC2)c1ccc(Cl)cc1	-6.64% (inactive)
Cc1cnc(C(=O)N2CCCC(C(=O)c3ccc(C(F)(F)F)cc3)C2)cn1 (stereo unspecified)	1.89% (inactive)
CC1CCN(c2ccc(C(=O)O)cc2NS(=O)(=O)c2ccc(Br)s2)CC1	0.67% (inactive)
COC(=O)C1CN(Cc2ccc(F)cc2)CCS(=O)(=O)N1Cc1ccc(Cl)cc1 (stereo unspecified)	-2.03% (inactive)
CCC(C(=O)NC(C)(C)C)n1c(-c2ccccc2)nc2ccccc21 (stereo unspecified)	-0.72% (inactive)
Fc1ccc(/C=N/Nc2nc(-c3cccnc3)nc3ccccc23)cc1	11.3% (active)
COc1cccc(N2CCN(CC(=O)N(C)Cc3ccc(F)cc3)CC2)c1	-2.95% (inactive)
CCOc1cc(NC(=S)NCCCOC)c(OCC)cc1NC(=O)c1ccco1	9.88% (active)
CCOC(=O)[C@@]12CN(C(=O)OC(C)(C)C)CC=C1N(Cc1ccc(OC)cc1)C(=O)[C@H]2CC(=O)NCc1ccc(OC)c(OC)c1	-2.13% (inactive)
Cc1ccc(-n2c(SCC(=O)N3CCC(C(=O)O)CC3)nc3ccccc3c2=O)cc1C	9% (active)
CCn1c(SCC(C)=O)nc2sc3c(c2c1=O)CCCC3	-0.23% (inactive)
CCOC(=O)c1csc(NC(=O)C2CCCN(S(=O)(=O)c3ccc(Cl)s3)C2)n1 (stereo unspecified)	-3.75% (inactive)
C[C@H](CO)N1C[C@H](C)[C@@H](CN(C)S(=O)(=O)c2ccc(F)cc2)Oc2ccc(NC(=O)CCC(F)(F)F)cc2C1=O	1.28% (inactive)
CN(C)c1nc(NN)nc(Nc2ccc(F)cc2)n1	-0.18% (inactive)
CCOC(=O)N1CCN(Cc2nc3cc(NC(=O)CC)ccc3n2CC)CC1	-1.94% (inactive)
CCCCCCNS(=O)(=O)c1ccccc1Br	-0.14% (inactive)
CN(CCc1ccccc1)C(=O)Cn1nc(-c2ccccc2)ccc1=O	-2.33% (inactive)
O=C(CCCCCN1C(=O)C2C3C=CC(C3)C2C1=O)Nc1ccccn1 (stereo unspecified)	-1.58% (inactive)
CCOC(=O)c1sc(/N=C/Nc2nc(C)c(C(=O)OCC)s2)nc1C	-0.22% (inactive)
CCc1nc2ccc(C(=O)NCCNC(C)=O)cn2c1N(CC)Cc1cccc(Br)c1	-2.59% (inactive)
C=CCN1C(=O)[C@@H](CC(=O)NCCCCc2ccccc2)[C@]2(C(=O)OCC)CCCCC/C=C/12	-5.79% (inactive)
CCOC(=O)[C@]12CCCC=C1N(CCCOC)C(=O)[C@@H]2CC(=O)N1CCOCC1	-2.55% (inactive)

Structure (SMILES)	activation
CC(C)CCC(C)NC(=O)c1ccc2nccnc2c1 (stereo unspecified)	0.02% (inactive)
COc1ccc(S[C@]2(C(=O)N(C)C)CC(=O)N(c3ccc(OC)cc3)[C@@H]2c2ccc(OC)cc2)cc1	2.23% (inactive)
CC(=O)OC12CCCN(C1)/C(=C/c1ccncc1)C2 (stereo unspecified)	-3.2% (inactive)
Cc1ccc(-n2c(SCC(=O)Nc3ccc(S(=O)(=O)Nc4nccs4)cc3)nnc2-c2ccccn2)cc1	-6.25% (inactive)
Cc1ccc(F)c(NC(=O)CCc2ccccc2)c1	11.3% (active)
COC(=O)[C@]12C[C@H](CC(=O)N3CCOCC3)C(=O)N(Cc3ccc(Cl)cc3Cl)C1=C[C@H](C(C)C)O[C@@H]2C1CC1	-2.82% (inactive)
Cc1ccccc1C1=N/C(=C/c2cccnc2)C(=O)O1	10.3% (active)
COc1ccc(Cn2cc(CN3[C@@H](CC(C)C)COc4cc(Br)ccc4S3(=O)=O)nn2)cc1	0.39% (inactive)
O=C(CNS(=O)(=O)c1ccccc1F)N1CCN(c2ccccn2)CC1	-3.89% (inactive)
COC(=O)c1cc(S(=O)(=O)N2CCN(C(=O)C3CCCO3)CC2)cn1C (stereo unspecified)	-1.22% (inactive)
O=C(CC1CCCCC1)NCc1ccccc1	2.93% (inactive)
COC(=O)[C@]12C[C@H](CC(=O)NCCCN3CCCC3=O)C(=O)N(CCc3ccc(OC)c(OC)c3)C1=C[C@H](COCc1ccccc1)O[C@@H]2C	-2.89% (inactive)
Cc1ccccc1CN1CCCCC(NC(=O)c2cccc(C#N)c2)C1=O (stereo unspecified)	-3.87% (inactive)
COC(=O)C1CN(CCc2ccccc2)CCS(=O)(=O)N1Cc1cccc(Cl)c1 (stereo unspecified)	-3.45% (inactive)
O=C(NC1=NCCS1)c1ccc(Cl)s1	3.86% (inactive)
COc1ccc(CCNC(=O)CSc2nc3c([nH]2)c(=O)n(C)c(=O)n3C)cc1	-2.8% (inactive)
CN(C)S(=O)(=O)c1cccc(C(=O)N/N=C\c2ccco2)c1	-2.36% (inactive)
C=CCN1C(=O)[C@@H](CC(=O)N2CCN(C(=O)OCC)CC2)[C@]2(C(=O)OCC)CCCCC/C=C/12	0.06% (inactive)
COc1ccc(Cl)cc1NC(=O)CN(C)CC(=O)Nc1ccc2c(c1)OCO2	-3.2% (inactive)
COc1ccccc1C(=O)N1CCNC(=O)C1CC(=O)Nc1ccc(Cl)cc1 (stereo unspecified)	-0.22% (inactive)
O=C(Nc1ccccc1C(F)(F)F)c1cc(-c2ccc(O)cc2)on1	1.17% (inactive)
CCOC(=O)[C@]12CCCC=C1N(Cc1ccc(OC)cc1)C(=O)[C@@H]2CC(=O)NCc1cccs1	-2.09% (inactive)
